The source of these data is PubChem BioAssay (EPA / NIEHS).

Active and inactive are the calls of the source. How the source made its calls: active means hit-call score of the fitted dose curve at least 0.9, where 1 is the maximum; inactive means score below 0.9.

Sequence of Estrogen receptor (Homo sapiens) (P03372 whole entry, looked up): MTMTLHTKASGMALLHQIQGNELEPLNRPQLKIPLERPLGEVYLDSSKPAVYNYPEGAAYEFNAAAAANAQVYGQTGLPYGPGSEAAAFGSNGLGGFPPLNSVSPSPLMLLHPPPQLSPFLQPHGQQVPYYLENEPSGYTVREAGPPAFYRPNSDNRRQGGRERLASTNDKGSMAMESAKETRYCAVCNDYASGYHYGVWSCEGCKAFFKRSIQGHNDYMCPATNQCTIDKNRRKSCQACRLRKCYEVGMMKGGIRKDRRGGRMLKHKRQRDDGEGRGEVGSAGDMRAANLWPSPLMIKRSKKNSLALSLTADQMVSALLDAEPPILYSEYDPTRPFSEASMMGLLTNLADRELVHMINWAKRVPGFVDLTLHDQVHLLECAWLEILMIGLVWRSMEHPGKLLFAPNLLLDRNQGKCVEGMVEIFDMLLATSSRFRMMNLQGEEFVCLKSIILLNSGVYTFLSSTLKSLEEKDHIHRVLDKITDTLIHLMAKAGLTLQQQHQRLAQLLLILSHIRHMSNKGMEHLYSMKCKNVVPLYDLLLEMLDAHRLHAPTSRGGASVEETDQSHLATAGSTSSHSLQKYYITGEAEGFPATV

The target in the assay is Estrogen receptor (Homo sapiens) (UniProt P03372). Put plainly: CCTE_Deisenroth_AIME_384WELL_LUC_Shift: CCTE's 384-well Estrogen Receptor Transactivation Assay with AIME metabolic competence data shift (ERTA luciferase; difference in metabolism positive and negative), Deisenroth Lab (AID 2284041).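 Further: shift is response with S9 minus without S9 so positive means metabolism raised ER signal.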 On the procedure:
CCTE_Deisenroth_AIME_384WELL (AIME metabolism assay) is a cell-based, single-readout assay that uses VM7Luc4E2, a human mammary gland/breast cell line, with measurements taken at 24 hour after chemical dosing in a 384-well plate.CCTE_Deisenroth_AIME_384WELL_LUC_Shift is one of two analysis components calculated from the CCTE_Deisenroth_AIME_384WELL assay. […] AIME is optimized to impart phase I hepatic metabolism using phenobarbital/beta-naphthoflavone induced hepatic S9 from male Sprague Dawley rats. Parent chemicals are incubated for 2 hours in the AIME assay prior to transfer to the VM7Luc ERTA assay plate. […] The metabolic curve shift response is defined as the pairwise difference between the positive (AEID 2488) and negative (AEID 2490) normalized response values at each concentration for a given chemical across replicate experiments. The pairwise differences form the basis for a concentration-response curve. Standard curve fit analysis identfiied chemicals where the calculated shift was greater than the shift-derived baseline cutoff. A positive hit designation in this endpoint indicates a significant shift trend in the positive direction for bioactivation.
The AIME procedure consists of a preparative "pre-stamping" step using a barium chloride/poly-L-lysine (PLL) solution followed by "stamping" the lid in alginate-hepatic S9 (metabolism positive) or alginate-water (metabolism negative) to form microspheres. Once stamping is completed, the AIME lids are placed in duplicate microplates (metabolism positive or negative) containing chemical solutions and incubated for two hours to facilitate metabolic reactions. The conditioned medium, containing parent chemical or metabolites, is then transferred to the cell-based VM7Luc Estrogen Receptor Transactivation Assay (ERTA) for 24 hours. A typical experimental design tests a 10-point concentration series (0.002 - 200 uM) for 8 compounds (96-well format)1 or 32 compounds (384-well format)2 in single technical replicate. AIME assay controls include trans-stilbene (bioactivated control) and ethylparaben (bioinactivated control). ERTA assay plate controls include 17-beta estradiol (positive control) and DMSO (solvent control). Experiments typically comprise a minimum of four experimental replicates (n=4).
Consider `Cc1[nH]c(=O)n(C(C)(C)C)c(=O)c1Cl`, for which the AC50 is 66.1 µM (active).

For `CCC(C)Nc1c([N+](=O)[O-])cc(C(C)(C)C)cc1[N+](=O)[O-]` (stereo unspecified), the AC50 is 8.77 µM (active).

`CC(C)(C)C(O)/C(=C\c1ccc(Cl)cc1Cl)n1cncn1` (stereo unspecified): the result was inactive.

On to `CCc1ccc(C(=O)NN(C(=O)c2cc(C)cc(C)c2)C(C)(C)C)cc1`, for which the outcome was inactive.

With `CC(C)N(C(=O)COc1nnc(C(F)(F)F)s1)c1ccc(F)cc1`, the outcome was inactive.

As for `Clc1ccccc1-c1nnc(-c2ccccc2Cl)nn1`, the result was inactive.

As for `CNC(=O)Oc1ccccc1OC(C)C`, the result was inactive.

Turning to `CNC(=O)Oc1cccc(N=CN(C)C)c1`, the result was inactive.

With `CCOCN(C(=O)CCl)c1c(C)cccc1CC`, the result was inactive.

On to `COP(=O)(OC)OC=C(Cl)Cl`, for which the result was inactive.

With `CNC(=O)/C=C(\C)OP(=O)(OC)OC`, the result was inactive.

Regarding `CCOC1Oc2ccc(OS(C)(=O)=O)cc2C1(C)C` (stereo unspecified), the result was inactive.

On to `OCCOc1ccccc1`, for which the AC50 was 23.8 µM (active).

As for `O=S1OCC2C(CO1)C1(Cl)C(Cl)=C(Cl)C2(Cl)C1(Cl)Cl` (stereo unspecified), the result was inactive.

Consider `C[C@H]1[C@H](c2ccc(Cl)cc2)SC(=O)N1C(=O)NC1CCCCC1`, for which the result was inactive.

With `CCCN(CCC)c1c([N+](=O)[O-])cc(C(F)(F)F)cc1[N+](=O)[O-]`, the result was inactive.

Broadly, the AC50 is the concentration giving half of the maximal activity seen.
